In PubChem BioAssay (NCATS):
Results filed as inconclusive are left out. A call without a number means that no potency is given here. The source made the active and inactive calls. Unless noted, the call rests on the fitted dose curve; in most records, active means well fitted curve in the direction sought with a large enough effect; inconclusive means small, poorly fitted or top-dose-only effect, or another doubt; inactive means no such curve, though single readings can be large; an effect the other way counts as inactive or inconclusive.

How the values were obtained:
[1] = biological target: Cytochrome P450 1A2 (Homo sapiens) (UniProt P05177); assay: p450-cyp1a2 (AID 410; calls by dose curve)
Method in brief: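 Luminescent demethylation readout: Luciferin-ME (100uM, equal to Km) turned over by 20nM CYP1A2 for 60 min at room temperature after NADPH regeneration addition, following 10 min compound preincubation. Normalization used 57 uM furafylline as full inhibition.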

[2] = biological target: 3',5'-cyclic-AMP phosphodiesterase 4B (Homo sapiens) (UniProt Q07343); assay: qHTS Assay for Inhibitors of PDE-IV (AID 607; active means well fitted activation curve with a large enough effect in the main read-out, with a control signal flat, not every such curve was filed as active)
Method in brief: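 Cell-based read-out of cAMP via a modified cyclic nucleotide-gated channel and membrane potential dye (535/590 nm) in HEK293 cells expressing PDE4 endogenously. Compounds tested up to 22.9 uM final; 100 uM RO 20-1724 reference.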

[3] = biological target: Cytochrome P450 3A4 (Homo sapiens) (UniProt P08684); assay: qHTS Assay for Inhibitors and Substrates of Cytochrome P450 3A4 (AID 884); further: nearly all actives have a fitted effect of over 50% in size; further: potency means the concentration at half of the fitted maximal effect
Method in brief: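 Luminescent readout of luciferin produced by CYP3A4 (20 nM) dealkylation of Luciferin-PPXE, 25 uM (its KM). NADPH-driven reaction ran 60 min at RT after 10 min compound preincubation; data scaled to 57 uM ketoconazole as 100% inhibition.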

[4] = biological target: Cytochrome P450 3A4 (Homo sapiens) (UniProt P08684); assay: qHTS Assay for Activators of Cytochrome P450 3A4 (AID 885); further: nearly all actives have a fitted effect of over 65% in size
Method in brief: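 Luminescent readout of luciferin formed from 25 uM Luciferin-PPXE (KM level) by 20 nM CYP3A4 in 200 mM KPO4, with 60 min NADPH-driven reaction at room temperature after 10 min compound exposure. Ketoconazole (57 uM) defined 100% inhibition.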

[5] = S16 Schwann cell PMP22 intronic element beta-lactamase assay (AID 624044; calls by dose curve; further: nearly all actives have a fitted effect of over 15% in size; further: potency means the concentration at half of the fitted maximal effect)
Method in brief: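 Beta-lactamase reporter under a PMP22 intronic regulatory element in stable S16 rat Schwann cells; 24 h compound exposure. 460 nm blue signal normalized between DMSO (0%) and potassium clavulanate, with 535 nm FRET tracking viability; curves classed by r2 and response.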

7G8 = assay: qHTS profiling for inhibitors of Plasmodium falciparum proliferation (AID 504749); further: nearly all actives have a fitted effect of over 60% in size; further: potency means the concentration at half of the fitted maximal effect; details: P. falciparum in erythrocytes, SYBR Green DNA, 72 h; series mostly up to 12.8 µM
Method in brief: (§1)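 Quantitative HTS: compounds pinned into medium, infected erythrocytes added (0.3% parasitemia, 2.5% hematocrit), 72 h culture at 37 C under 5% CO2. Saponin/Triton lysis with SYBR Green I, overnight RT, then fluorescence read.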

CP215 = assay: as above; details: P. falciparum in erythrocytes, SYBR Green DNA, 72 h; series mostly up to 12.8 µM
Method in brief: as §1

DFO2036 = assay: as above; details: P. falciparum in erythrocytes, SYBR Green DNA, 72 h; series mostly up to 12.8 µM
Method in brief: as §1

DIV14 = assay: as above; details: P. falciparum in erythrocytes, SYBR Green DNA, 72 h; series mostly up to 12.8 µM
Method in brief: as §1

DIV17 = assay: as above; details: P. falciparum in erythrocytes, SYBR Green DNA, 72 h; series mostly up to 12.8 µM
Method in brief: as §1

GB4 = assay: as above; details: P. falciparum in erythrocytes, SYBR Green DNA, 72 h; series mostly up to 12.8 µM
Method in brief: as §1

ICS = assay: as above; details: P. falciparum in erythrocytes, SYBR Green DNA, 72 h; series mostly up to 12.8 µM
Method in brief: as §1

W2 = assay: as above; details: P. falciparum in erythrocytes, SYBR Green DNA, 72 h; series mostly up to 12.8 µM
Method in brief: as §1

[6] = Confirmation and Secondary Assay for Modulators of Hemoglobin Beta Chain Splicing at IVS2 654 locus (AID 910);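 further: per-well total GFP intensity by laser scanning cytometry after 2-day treatment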
Method in brief: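 HeLa cells stably carrying EGFP interrupted by mutant beta-globin IVS2-654 intron (CMV-driven) were treated with compound for 2 days at 37C; corrected splicing was scored as total peak GFP intensity per well (488 nm excitation, 500-520 nm emission).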

[7] = Confirmation and Secondary Assay for Modulators of Hemoglobin Beta Chain Splicing at IVS2 705 locus (AID 930);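 further: HeLa cells stably expressing the EGFP-705 splicing reporter; GFP fluorescence per well restored by corrected splicing of the IVS2-705 intron in EGFP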
Method in brief: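 HeLa EGFP-705 reporter; 500 cells/well, o/n 37C 5% CO2; cpd 2 d; 488 ex/500-520 em laser scan; total peak GFP intensity/well. Ref: 500 nM […] antisense PNA.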

Chain of Cytochrome P450 3A4 (Homo sapiens) (P08684 whole entry, looked up): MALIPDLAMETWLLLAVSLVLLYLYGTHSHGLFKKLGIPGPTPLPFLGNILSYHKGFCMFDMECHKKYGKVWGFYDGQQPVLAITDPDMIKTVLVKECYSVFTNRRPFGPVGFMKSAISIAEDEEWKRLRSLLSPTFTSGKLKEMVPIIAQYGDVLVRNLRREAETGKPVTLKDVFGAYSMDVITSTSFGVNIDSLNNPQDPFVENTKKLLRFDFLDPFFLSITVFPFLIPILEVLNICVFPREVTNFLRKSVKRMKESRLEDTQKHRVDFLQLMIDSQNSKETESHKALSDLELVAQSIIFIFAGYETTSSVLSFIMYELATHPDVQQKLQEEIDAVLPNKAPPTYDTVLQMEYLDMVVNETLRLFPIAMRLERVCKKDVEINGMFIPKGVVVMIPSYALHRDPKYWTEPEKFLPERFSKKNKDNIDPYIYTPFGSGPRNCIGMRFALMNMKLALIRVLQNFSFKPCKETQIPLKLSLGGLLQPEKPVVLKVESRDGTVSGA
Chain of 3',5'-cyclic-AMP phosphodiesterase 4B (Homo sapiens) (Q07343 whole entry, looked up): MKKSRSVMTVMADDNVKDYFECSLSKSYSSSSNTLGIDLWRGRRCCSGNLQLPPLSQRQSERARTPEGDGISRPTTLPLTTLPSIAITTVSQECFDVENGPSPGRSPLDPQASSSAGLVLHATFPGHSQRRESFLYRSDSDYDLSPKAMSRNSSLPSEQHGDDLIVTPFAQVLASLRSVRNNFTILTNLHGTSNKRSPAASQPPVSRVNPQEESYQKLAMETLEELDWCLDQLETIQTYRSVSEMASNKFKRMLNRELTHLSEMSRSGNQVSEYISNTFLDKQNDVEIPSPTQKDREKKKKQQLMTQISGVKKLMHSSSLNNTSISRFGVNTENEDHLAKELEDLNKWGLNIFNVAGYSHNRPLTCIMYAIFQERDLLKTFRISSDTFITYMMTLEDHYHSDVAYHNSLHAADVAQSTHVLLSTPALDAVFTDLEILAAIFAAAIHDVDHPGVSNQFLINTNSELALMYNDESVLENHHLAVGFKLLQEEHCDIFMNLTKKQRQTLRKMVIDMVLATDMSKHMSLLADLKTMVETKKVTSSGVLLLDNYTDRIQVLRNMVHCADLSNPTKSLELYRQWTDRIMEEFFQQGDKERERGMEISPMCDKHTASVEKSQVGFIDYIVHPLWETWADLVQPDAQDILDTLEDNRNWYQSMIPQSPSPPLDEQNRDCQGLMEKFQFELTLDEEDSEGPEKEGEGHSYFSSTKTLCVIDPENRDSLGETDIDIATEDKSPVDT
Chain of Cytochrome P450 1A2 (Homo sapiens) (P05177 whole entry, looked up): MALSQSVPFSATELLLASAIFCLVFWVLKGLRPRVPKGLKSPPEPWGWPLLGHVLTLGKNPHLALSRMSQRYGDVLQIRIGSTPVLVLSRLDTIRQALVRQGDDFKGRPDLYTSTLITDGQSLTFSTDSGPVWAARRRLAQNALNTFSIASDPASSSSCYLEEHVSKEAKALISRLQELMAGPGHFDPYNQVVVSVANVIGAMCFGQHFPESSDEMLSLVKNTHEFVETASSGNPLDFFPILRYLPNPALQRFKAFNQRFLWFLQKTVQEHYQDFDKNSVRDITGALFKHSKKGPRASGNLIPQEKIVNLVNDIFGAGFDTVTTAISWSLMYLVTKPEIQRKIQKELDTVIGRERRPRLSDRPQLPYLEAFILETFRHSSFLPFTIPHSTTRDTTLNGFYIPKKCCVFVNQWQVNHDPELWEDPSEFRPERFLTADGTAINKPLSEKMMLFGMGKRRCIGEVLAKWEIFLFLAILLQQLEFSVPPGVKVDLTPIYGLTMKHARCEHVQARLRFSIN

Structure (SMILES)	Potency [1]	outcome [2]	Potency [3]	Potency [4]	Potency [5]	Potency (7G8)	Potency (CP215)	Potency (DFO2036)	Potency (DIV14)	Potency (DIV17)	Potency (GB4)	Potency (ICS)	Potency (W2)	Potency [6]	Potency [7]
CC1(C)S[C@@H]2[C@H](NC(=O)[C@@H](N)c3ccccc3)C(=O)N2[C@H]1C(=O)O[C@H]1OC(=O)c2ccccc21	inactive	inactive	1.58 µM (active)	inactive	inactive	inactive	inactive	inactive	inactive	inactive	inactive	inactive	inactive		
CC1CCC(C(C)C)C(=O)C1 (stereo unspecified)			inactive			inactive	inactive	inactive	inactive	inactive	inactive	inactive	inactive	inactive	inactive
C/C1=C2N=C(/C=C3N=C(/C(C)=C4\[N-]C(C)(C5N=C1C(C)(CCC(=O)NCC(C)OP(=O)([O-])O[C@H]1C(O)C(n6cnc7cc(C)c(C)cc76)O[C@@H]1CO)C5CC(N)=O)C(C)(CC(N)=O)C4CCC(N)=O)C(C)(CC(N)=O)C\3CCC(N)=O)C(C)(C)C/2CCC(N)=O.[CH2-]C1OC(n2cnc3c(N)ncnc32)C(O)C1O.[Co] (stereo partly specified)				inactive		inactive	inactive	inactive	inactive	inactive	inactive			inactive	inactive
COc1c(O)cc(O)cc1O				inactive										inactive	inactive
COc1ccc2cc1Oc1ccc(cc1)CC1c3c(cc4c(c3Oc3cc5c(cc3OC)CCN(C)C5C2)OCO4)CCN1C (stereo unspecified)					inactive	2.24 µM (active)		7.94 µM (active)	5.36 µM (active)	7.57 µM (active)	6.75 µM (active)	2.82 µM (active)	1.9 µM (active)	inactive	inactive
O=C1OC(CO)C(O)C(O)C1O (stereo unspecified)			inactive		inactive	inactive	inactive	inactive	inactive	inactive	inactive	inactive	inactive	inactive	inactive
NC(C(=O)O)[C@@H]1CC(Cl)=NO1 (stereo partly specified)			inactive			0.631 µM (active)	3.01 µM (active)	2 µM (active)	2.39 µM (active)	3.38 µM (active)	1.2 µM (active)	0.891 µM (active)	0.849 µM (active)	inactive	inactive
CC(C)C1CCC(C(=O)NC(Cc2ccccc2)C(=O)O)CC1 (stereo unspecified)			inactive		inactive	inactive	inactive		inactive	inactive	inactive	inactive	inactive	inactive	inactive
NCC1CCC(N)C(O[C@@H]2C(O)[C@H](O[C@H]3OC(CO)C(O)C(N)C3O)[C@@H](N)C[C@H]2N)O1 (stereo partly specified)			inactive				inactive	inactive	inactive	inactive	inactive	inactive		inactive	inactive
CC1(C)OC2CO[C@]3(COS(N)(=O)=O)OC(C)(C)OC3C2O1 (stereo partly specified)			inactive		inactive		inactive		inactive	inactive	inactive	inactive	inactive	inactive	inactive
COc1ccc(CC(N)C(=O)NC2C(CO)OC(n3cnc4c(N(C)C)ncnc43)C2O)cc1 (stereo unspecified)					7.07 µM (active)	0.316 µM (active)	1.07 µM (active)	0.891 µM (active)	0.953 µM (active)	0.757 µM (active)	0.675 µM (active)	0.316 µM (active)	0.338 µM (active)	inactive	inactive
Cc1cc(O)c(C=O)c2c1C(=O)Oc1c(C)c(O)c3c(c1O2)C(O)OC3=O (stereo unspecified)				inactive										inactive	inactive
Cc1cc(O)c(C=O)c2c1C(=O)Oc1c(COC(=O)/C=C/C(=O)O)c(O)c(C(=O)O)c(C)c1O2				inactive										inactive	inactive
COC1C=CO[C@@]2(C)Oc3c(C)c(O)c4c(O)c(c5c(nc6cc(C)ccn65)c4c3C2=O)NC(=O)/C(C)=C\C=CC(C)C(O)[C@@H](C)C(O)C(C)[C@@H](OC(C)=O)C1C (stereo partly specified)				inactive	inactive	3.16 µM (active)	13.5 µM (active)		1.07 µM (active)	0.536 µM (active)	3.79 µM (active)	5.01 µM (active)	1.9 µM (active)	inactive	inactive
CC(C)=CCC[C@](C)(O)C1CC=C(C)CC1 (stereo partly specified)					inactive	inactive	inactive	inactive	inactive	inactive	inactive	inactive	inactive	inactive	inactive
CCCC(=O)O[C@]1(C(=O)CO)CCC2[C@@H]3CCC4=CC(=O)CC[C@]4(C)C3C(O)C[C@]21C (stereo partly specified)			inactive		inactive	inactive	inactive	inactive	inactive	inactive	inactive	inactive	inactive	inactive	inactive
CC(=O)OC1CCC2C3CCc4cc(O)ccc4C3CCC12C (stereo unspecified)					inactive		inactive	inactive	inactive	inactive	inactive			inactive	inactive
OCC1OC([S-])[C@H](O)C(O)C1O.[Au+] (stereo partly specified)			inactive				inactive		inactive	inactive	inactive	inactive		inactive	inactive
